Screens from PubChem.
The list is not random: actives were taken first. Their share in the collection is about 3.9%.
Mtb FBA inh: Mtb FBA enzyme inhibitors, primary screen, biochemical, fluorescence, strain H37Rv | purified M. tuberculosis FBA, fluorescence read-out | inhibition, % at 1 µM | 2.3% of 360,000 active | AID 588726, 2011; in the data active = inhibition above about 27%;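 also: 0% = vehicle and 100% = reference inhibitor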
Target sequence (P9WQA3 whole entry, looked up): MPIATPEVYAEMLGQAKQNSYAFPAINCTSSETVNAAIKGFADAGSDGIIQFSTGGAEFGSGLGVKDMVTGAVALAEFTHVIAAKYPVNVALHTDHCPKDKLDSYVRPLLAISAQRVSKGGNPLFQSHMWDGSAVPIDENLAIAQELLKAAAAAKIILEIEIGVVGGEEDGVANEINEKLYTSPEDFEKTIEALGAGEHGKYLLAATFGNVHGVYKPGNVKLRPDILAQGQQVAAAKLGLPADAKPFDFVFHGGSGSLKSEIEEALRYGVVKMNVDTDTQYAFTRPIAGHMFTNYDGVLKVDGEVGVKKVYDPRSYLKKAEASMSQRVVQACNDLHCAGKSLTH
BH1578 lux ind: inducers of Vibrio cholerae quorum light production without autoinducers, primary screen, BH1578 luxS cqsA deficient, single point; V. cholerae BH1578 lux reporter, luminescence, 6 h; activation, % at 18.7 µM; 0.16% of 350,000 active; in the data active = activation mostly above about 9.7%, no sharp cut-off
GDH-TPI inh: GDH-TPI coupling enzyme inhibitors, primary screen, artefact control for M. tuberculosis FBA inhibitor project, biochemical, absorbance, full deck. GDH-TPI coupled enzyme counterscreen, NADH absorbance. 1.2% of 360,000 active. inhibition, % at 4.8 µM. AID 588335, 2011;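 also: 0% = DMSO wells and 100% = wells lacking the enzyme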
CCHF vOTU inh: CCHFV vOTU protease inhibitors, primary screen, biochemical, Pep-AMC substrate, fluorescence. inhibition, % at 11.5 µM. 0.55% of 370,000 active. Crimean-Congo hemorrhagic fever virus L polyprotein viral ovarian tumor (vOTU) protease …; also: 0% = vehicle wells with enzyme and 100% = no enzyme wells
* = called active by the depositor; i = inactive; · = not tested or not shown; + = active, no number. Rule as the data show it, unless noted: active = inhibition above about 30%; inactive = the rest.

SMILES | Mtb FBA inh | BH1578 lux ind | GDH-TPI inh | CCHF vOTU inh
CC(=O)/C(N=Nc1ccc(C(=O)O)cc1[N+](=O)[O-])=C(\C)O | -1.8 | 0.4 | 68.8* | 12.3
CCN(CC)c1cccc(OCC(=O)N(C)CCC#N)c1 | -0.8 | -0.8 | 0.8 | 7.1
Cc1cc(C)c(S(=O)(=O)N2CCN(S(=O)(=O)N3CCOCC3)CC2)c(C)c1 | 1.9 | i | -0.8 | 3.8
COc1ccc(N/N=C(/C#N)S(=O)(=O)c2nsc(C)c2C#N)cc1 | -3.0 | 5.9 | 37.9* | -1.0
COc1ccc(OC)c(NC(=O)CSCC(=O)O)c1 | -1.5 | 16.7* | -0.9 | -7.2
Oc1ccc(/C=N/Nc2nn3cnnc3c3ccccc23)cc1 | -3.3 | -3.1 | 16.0 | 7.7
CC(C)(C)NC(=O)c1cc2c(ccc3ccccc32)oc1=O | 79.6* | i | 4.9 | -35.4
CC(C)Oc1cccc(C(=O)NC(=S)Nc2ccc(N3CCN(C)CC3)cc2)c1 | 84.6* | 0.7 | 4.8 | 5.6
CC(C)c1ccc(C2(O)C(=O)Nc3cc(Br)ccc32)c(O)c1 (centres undefined) | 0.4 | i | 4.0 | 15.5
CCCOc1ccc(C(=O)CCC(=O)OCC(=O)N2CCN(S(=O)(=O)c3ccc(C)cc3C)CC2)cc1 | 1.2 | i | -6.5 | 10.6
CCOC1=C2CN(S(=O)(=O)c3ccc(C)cc3)[C@H](c3cccc4ccccc34)C[C@H]2[C@H]2C(=O)N(c3ccccc3)C(=O)[C@H]2C1 | -0.3 | · | · | -7.1
Nc1ncc(-c2ccc([N+](=O)[O-])cc2)cn1 | -0.6 | -0.2 | 54.3* | 17.6
COc1ccc2c(C)c(CCC(=O)NCCCN3CCCC3=O)c(=O)oc2c1C | 116.3* | -0.5 | 21.6 | -53.9
c1ccc(Oc2nc3ccccc3n3cccc23)cc1 | 10.4 | -0.7 | -2.6 | -3.8
Nc1cc(Cl)ccc1CN1C(=O)c2ccccc2C1=O | 16.1 | · | · | ·
Cc1cccc(N2CN=c3s/c(=C\c4ccccn4)c(=O)n3C2)c1 | -1.2 | -0.9 | 64.1* | -8.5
CCN(C(=O)COC(=O)c1ccccc1NCc1ccco1)c1c(N)n(Cc2ccccc2)c(=O)[nH]c1=O | 142.3* | -0.9 | -4.2 | -89.5
CCOc1ccc(CNC(=S)N/N=C/c2ccc(OC)c(OC)c2)cc1 | -1.8 | i | 42.2* | 11.9
COCCn1c(N)c(C(=O)NCC2CCCO2)c2nc3ccccc3nc21 (centres undefined) | + | i | 17.5 | -227.8
O=C(O)c1cccc(N2C(=O)c3ccc(Oc4ccc(Cl)cc4)cc3C2=O)c1 | 3.0 | -0.3 | -2.6 | 3.9
COc1ccc(N2CC(C)Cn3c2nc2c3c(=O)n(Cc3ccccc3)c(=O)n2C)c(OC)c1 (centres undefined) | 5.7 | -0.3 | -3.4 | 7.9
CCc1cc(=O)oc2cc(OCC(=O)NCCCN3CCCC3=O)c(Cl)cc12 | 8.3 | i | 6.8 | 7.0
Cn1cc(/C=N\NC(=O)c2cccs2)c2ccccc21 | -0.1 | -0.1 | 32.1* | 16.7
CCc1cc(=O)oc2c3c(cc(OCC(=O)NCCCC(=O)O)c12)OC(C)(C)CC3 | + | -0.8 | 11.3 | -233.2
COC(=O)c1sc(NC(=S)NNC(=O)c2c(Br)c(C)nn2C)c(C(=O)OC)c1C | -1.3 | -0.8 | 52.6* | 6.2
SMILES | Mtb FBA inh | BH1578 lux ind | GDH-TPI inh | CCHF vOTU inh
CCOC(=O)c1cc2ccc(OC)cc2oc1=O | + | -2.2 | 42.5* | -218.6
CS(=O)(=O)Nc1nc2n(n1)C(c1ccccc1)C=C(c1ccc(Br)cc1)N2 (centres undefined) | 33.8* | 0.5 | 5.0 | ·
Cc1cccc(OCC(=O)Nc2cc(Cl)ccc2-n2cncn2)c1C | -1.5 | 2.7 | 2.5 | 11.5
COc1cccc(/C=N/Nc2cc(-n3nc(C)cc3-c3ccccc3)ncn2)c1O | -0.8 | -0.4 | 34.6* | -11.9
S=c1[nH]c2ccc(Cl)cc2[nH]1 | 2.4 | -1.3 | 12.8 | 9.6
CCOC(=O)c1cnn2c(C(F)(F)F)cc(-c3cn(C)nc3C)nc12 | 72.3* | 0.6 | 20.8 | -26.7
Clc1cccc(Cl)c1/C=N/Nc1c(Cl)cncc1Cl | -0.4 | -0.3 | 4.0 | -5.2
NS(=O)(=O)c1ccc(N2N=C(c3ccccc3)CC2c2ccccc2Cl)cc1 (centres undefined) | 187.6* | -2.0 | 25.0 | -167.5
CCc1cc(=O)oc2c3c(cc(OCC(=O)NCCCOC)c12)OC(C)(C)CC3 | + | -18.3 | 9.5 | -254.0
CCN(CC)CCC(C)OC(=O)c1ccc(O)cc1O (centres undefined) | 2.7 | i | -3.1 | 8.6
COc1ccc(CSc2nc(C)[nH]c2[N+](=O)[O-])cc1[N+](=O)[O-] | -9.8 | -0.7 | 41.5* | -11.1
CCC(C)N(C(=O)COC(=O)CSc1ccc([N+](=O)[O-])cc1)C1CCS(=O)(=O)C1 (centres undefined) | -1.7 | -0.1 | 10.0 | 2.0
CCOc1ccc(C2Nc3ccccc3NC3=C2C(=O)CC(C)(C)C3)cc1OC (centres undefined) | -1.7 | 1.6 | 10.0 | 10.3
O=C(NCc1ccc(F)cc1)c1ccc(CS(=O)(=O)Cc2ccc(F)cc2)o1 | -0.2 | i | -8.7 | -11.3
CCN(CC)c1ccc(C(NC(C)=O)NC(C)=O)cc1 | -2.4 | -0.3 | 1.7 | 8.0
C/C(=N\NC(=O)c1ccc([N+](=O)[O-])cc1)c1cc2ccccc2oc1=O | -1.0 | -0.2 | 32.1* | 6.9
O=C1NC(=S)N/C1=C/c1cc([N+](=O)[O-])ccc1O | -21.2 | i | 34.3* | 15.0
C=CCc1cc(/C=C2/NC(=O)N(CC(=O)OC)C2=O)cc(OC)c1O | 0.5 | -0.3 | 32.1* | 8.4
CC(=O)NS(=O)(=O)c1ccc(NC(=O)c2cc(-c3ccc(C)cc3)nc3ccccc23)cc1 | -2.1 | i | 10.7 | 9.2
Cc1cccc(C2N(c3ccc(F)cc3)C(=O)C3CCCN32)c1 (centres undefined) | 2.4 | -0.2 | 18.8 | 0.9
COc1ccc(C(=O)/C=C/c2ccc(O)cc2)c2c1CC(O)C(C)(C)O2 (centres undefined) | -0.7 | -0.3 | 33.3* | 0.6
CN(C(=O)CCN1C(=O)/C(=C/c2ccccc2)SC1=S)C1CCS(=O)(=O)C1 (centres undefined) | -1.1 | 0.0 | 4.8 | -3.8
Cc1cc(O)c(-c2cc(C(=O)Nc3sc4c(c3C(=O)NCc3ccco3)CCC4)[nH]n2)cc1C | 2.2 | -0.3 | 34.2* | -3.1
COc1cc(C2c3cc4c(cc3OC(N3CCOCC3)C2C)OCO4)cc(OC)c1OC(C)=O (centres undefined) | 4.0 | i | -3.5 | 8.5
Cn1c2ccccc2c2c(C(=O)NCC3CCCO3)cn(C3CCCC3)c(=O)c21 (centres undefined) | 12.1 | -3.6 | 11.9 | ·
COc1ccc2nc3oc(C(=O)Nc4ccc(OC)c(OC)c4)cc3cc2c1 | 17.9 | -0.2 | 2.5 | -6.3
CCOC(=O)C1CCCN(C(=O)Cn2nc(C)n3c(cc4c(OC)cccc43)c2=O)C1 (centres undefined) | 193.5* | -0.2 | 8.7 | -145.1
CC1CCC/C(=C\c2ccc(O)cc2)C1=O (centres undefined) | 0.5 | i | 32.4* | 4.0
COCCNC(=O)c1c(N)n(CCC(C)C)c2nc3ccccc3nc12 | 120.7* | -0.5 | 6.0 | -68.5
CC(=O)Nc1ccc(N=Nc2ccccc2)cc1[N+](=O)[O-] | 0.2 | -0.3 | 31.0* | 5.8
